Experimental data published in the supplement of paper PMC6555819.

How the values were obtained:
Assay in all cases: PBM binding z-score (relative to random genomic background probes); higher = stronger binding; sequences stand for … in GC…GCGATTGACAGCGTAGAATGAAGG
[1] = test system: FXR:RXRa (NR concentration 270 nM, RXRa partner concentration 90 nM)
Procedure, shortened: (§1)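 Ligand-free nuclear receptor dimers were applied to custom Agilent 4×180K protein-binding microarrays whose double-stranded probes carried direct-repeat seeds, single-nucleotide variants, half-site ablations and random human genomic background sequences in 34-nt variable regions. Incubation lasted 1 h. Binding z-scores were computed against the random background probes from regression-normalized fluorescence.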

[2] = test system: LXRa:RXRa (NR concentration 270 nM, RXRa partner concentration 90 nM)
Procedure, shortened: as §1

[3] = test system: LXRa homodimer (NR concentration 270 nM)
Procedure, shortened: as §1

[4] = test system: LXRb:RXRa (NR concentration 270 nM, RXRa partner concentration 90 nM)
Procedure, shortened: as §1

[5] = test system: LXRb homodimer (NR concentration 270 nM)
Procedure, shortened: as §1

[6] = test system: PPARa:RXRa (NR concentration 270 nM, RXRa partner concentration 90 nM)
Procedure, shortened: as §1

[7] = test system: PPARg:RXRa (NR concentration 180 nM, RXRa partner concentration 90 nM)
Procedure, shortened: as §1

[8] = test system: PPARg:RXRa 270nM:90nM, anti-RXR (NR concentration 270 nM, RXRa partner concentration 90 nM)
Procedure, shortened: as §1

[9] = test system: PPARg:RXRa 30nM:10nM, anti-RXR (NR concentration 30 nM, RXRa partner concentration 10 nM)
Procedure, shortened: as §1

[10] = test system: PPARg:RXRa 90nM:30nM, anti-RXR (NR concentration 90 nM, RXRa partner concentration 30 nM)
Procedure, shortened: as §1

[11] = test system: PPARg:RXRa DBDmut IVT, anti-RXR (DBD mutation: RXRa K156A/R161A, NR concentration 270 nM, RXRa partner concentration 90 nM)
Procedure, shortened: as §1

[12] = test system: PPARg:RXRa IVT, anti-PPARg (NR concentration 270 nM, RXRa partner concentration 90 nM)
Procedure, shortened: as §1

[13] = test system: PPARg DBDmut:RXRa IVT, anti-PPARg (DBD mutation: PPARg1 K132A/R137A, NR concentration 270 nM, RXRa partner concentration 90 nM)
Procedure, shortened: as §1

[14] = test system: PPARg DBDmut IVT, anti-PPARg (DBD mutation: PPARg1 K132A/R137A, NR concentration 270 nM)
Procedure, shortened: as §1

[15] = test system: PPARg homodimer (NR concentration 180 nM)
Procedure, shortened: as §1

[16] = test system: PXR:RXRa (NR concentration 270 nM, RXRa partner concentration 90 nM)
Procedure, shortened: as §1

[17] = test system: PXR homodimer (NR concentration 270 nM)
Procedure, shortened: as §1

[18] = test system: RARa:RXR (NR concentration 270 nM, RXRa partner concentration 90 nM)
Procedure, shortened: as §1

[19] = test system: RARa homodimer (NR concentration 270 nM)
Procedure, shortened: as §1

[20] = test system: RARb:RXRa (NR concentration 270 nM, RXRa partner concentration 90 nM)
Procedure, shortened: as §1

Sequence | PBM binding z-score [1] | PBM binding z-score [2] | PBM binding z-score [3] | PBM binding z-score [4] | PBM binding z-score [5] | PBM binding z-score [6] | PBM binding z-score [7] | PBM binding z-score [8] | PBM binding z-score [9] | PBM binding z-score [10] | PBM binding z-score [11] | PBM binding z-score [12] | PBM binding z-score [13] | PBM binding z-score [14] | PBM binding z-score [15] | PBM binding z-score [16] | PBM binding z-score [17] | PBM binding z-score [18] | PBM binding z-score [19] | PBM binding z-score [20]
TTACCAAGGTGAAAGTTCGTTGATGCACGCCTTG | 1.93 | 1.83 | 0.114 | 1.35 | -0.561 | 4.14 | 6.03 | 6.53 | 4.84 | 6.63 | 1.85 | 4.23 | 0.268 | 0.287 | 0.78 | 2.73 | 1.54 | 2.73 | 0.264 | 2.24
TGTGCTAGGTCAGTTGGTCAGCTAACGAGCTGCC | 0.928 | 0.621 | -0.546 | -0.0513 | 0.565 | 1.23 | 0.656 | 1.19 | -0.306 | 0.746 | 1.29 | 3.02 | -0.307 | 0.199 | 0.18 | 0.0475 | -0.625 | 0.36 | -0.296 | 3.26
GCTTACGGGTCAAAGGATATAGCATGAATAGAAT | 5.93 | 3.75 | -0.261 | 3.44 | 0.261 | 5.37 | 5.87 | 5.9 | 3.29 | 5.26 | 4.24 | 4.01 | 1.25 | 1.03 | 1.09 | 3.09 | -0.166 | 3.94 | 0.713 | 3.54
ATATGTAGGTTATTGGGTCATTCAGTTTGCGCAT | 2.82 | 3.05 | 2.1 | 2.62 | 1.34 | 5.16 | 8.04 | 6.41 | 3.93 | 5.9 | 7.67 | 8.16 | 4.52 | 3.64 | 4.1 | 3.06 | 4.6 | 3.36 | 2.83 | 2.5
ATCTCTAGGTAACAAGTTCCGTGAAAGAGAGGAC | 0.25 | -0.0278 | 0.209 | 0.0127 | 0.506 | 0.431 | 0.903 | 1.28 | 0.68 | 1.07 | 3.05 | 2.66 | 0.253 | 1.32 | 0.831 | -0.111 | 0.636 | 0.015 | 0.906 | 0.274
ATATGTAGGTAAAGGGTCATTCAGGTTGGTTCGC | 4.11 | 4.04 | 2.46 | 3.97 | 1.17 | 6.53 | 11.1 | 9.65 | 9.28 | 10.5 | 7.14 | 7.26 | 2.33 | 1.19 | 3.33 | 5.22 | 2.87 | 5.04 | 2.48 | 3.53
ATATGTAGGTTAAGGTTCATTCAGGTTGGTTCGC | 3.46 | 3.69 | 3.61 | 3.2 | 0.826 | 5.83 | 10.6 | 9.42 | 8.81 | 10.9 | 7.08 | 7.48 | 4.12 | 3.24 | 3.29 | 4.08 | 5.13 | 3.48 | 1.87 | 2.21
CAAACTAGGTCACGAAAGGTCAGAGTCGAATGAC | 6.76 | 7.61 | 5.28 | 6.37 | 1.23 | 5.96 | 10.3 | 7.74 | 6.9 | 8.34 | 8.85 | 9.13 | 3.21 | 1.91 | 7.35 | 6.33 | 1.71 | 6.97 | 5.45 | 5.39
AGAACGAGGGCACGCTGAGTAGATAGCAGAGTAG | 0.37 | 0.529 | -0.626 | 0.201 | -0.892 | 2.15 | 2.28 | 1.87 | 0.547 | 1.18 | 4.04 | 3.83 | 1.29 | 0.195 | 0.114 | 0.201 | -0.149 | 0.712 | -0.354 | 2.4
CGTTCAAGGTCAGCAGGTCAGTGAAAGCGACGTG | 6.5 | 4.34 | 0.93 | 3.38 | 0.134 | 5.37 | 5.07 | 5.47 | 1.95 | 4.09 | 3.85 | 4.34 | 0.78 | 0.144 | 2.98 | 4.06 | 1.14 | 5.42 | 1.55 | 5.54
TAGCCTAGGTCATTGGGCCAGCATAGTACGCATC | 3.88 | 3.2 | 0.466 | 1.87 | -0.0227 | 3.46 | 3.57 | 3.71 | 0.617 | 2.5 | 2.61 | 3.89 | 0.103 | -0.682 | 0.524 | 1.58 | -0.351 | 2.11 | -0.399 | 3.64
CCTATTAGTTGACCATAAGCGCAACCGAAGCTCG | 0.497 | 0.827 | 0.899 | 1.04 | 1.41 | 0.528 | 0.326 | 0.456 | 0.0964 | 0.123 | 0.822 | 0.118 | 1.15 | 0.388 | 2.28 | 0.436 | 1.11 | 0.706 | 2.45 | 0.701
AGTCAAAATTCATCTAGGTAACGTAAGATATGCT | -0.194 | -0.373 | -0.0496 | -0.0959 | -0.222 | 0.0588 | 1.19 | 0.183 | 0.359 | 0.0171 | 0.746 | 2.03 | 1.05 | 0.853 | 0.212 | -0.186 | 0.107 | 0.122 | 0.616 | 0.168
